This passage reports growth results from PubChem BioAssay (NCI).

SMILES strings stand for the structures. Compounds without any hit were thinned out: in the full panel of roughly 83,000, 20% have a hit.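 For each line, cells grew in 96-well plates with the test compound present at a single concentration for 48 hours.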 Unmarked numbers belong to inactive results. Activity calls are given as the source filed them. The calls were made as follows: active = growth percent below 10; inactive = the rest.

Test systems include T-47D breast; BT-549 breast; MDA-MB-435 melanoma; SW-620 colon; MCF7 breast; HCT-116 colon; HCC-2998 colon; KM12 colon.
Common to all, as to assay: NCI-60 one-dose screen, 48 h (100 = growth as untreated, 0 = no growth, -100 = all killed)
Common to all, as to settings: 10 µM unless noted

Consider `COc1ccc(C(=O)c2cc3c(N)c(C(=O)Nc4cccc5ccccc45)sc3nc2C)cc1`, for which the growth with T-47D breast was 32.6%; with BT-549 breast, 45.1%; with MDA-MB-435 melanoma, -6.84% (active); in the assay on SW-620 colon it was 21.9%; in the assay on MCF7 breast, 19.4%; with HCT-116 colon, 6.55% (active). The growth in the assay on HCC-2998 colon is 20.8%; with KM12 colon it was 12.3%.

With `NC(=S)N/N=C(\c1ccc(Cl)cc1)C1CC1`, the growth was 30.6% in the assay on T-47D breast; 114% in the assay with BT-549 breast; 93.8% in the assay with MDA-MB-435 melanoma; 72% in the assay with SW-620 colon; 18.5% in the assay on MCF7 breast; 3.65% (active) in the assay on HCT-116 colon. The growth is 102% with HCC-2998 colon and 100% in the assay with KM12 colon.

Take `CCn1ccnc1C(=O)/C=C/c1ccc(CC(=O)Nc2ccc(F)cc2)cc1`: the growth with T-47D breast is 24.5%; in the assay on BT-549 breast, 4.63% (active); in the assay on MDA-MB-435 melanoma, 20%; with SW-620 colon, 6.04% (active); with MCF7 breast it was 25.2%; in the assay with HCT-116 colon, 1.33% (active). Besides, the growth with HCC-2998 colon is 78.8%; in the assay on KM12 colon it was -14.3% (active).

In the case of `Cc1c(C(=O)NO)sc2ncnc(Nc3ccc(NC(=S)Nc4ccccc4)cc3)c12`, the growth is 113% with T-47D breast; 106% in the assay on BT-549 breast; 101% in the assay with MDA-MB-435 melanoma; 105% in the assay with SW-620 colon; 95.3% with MCF7 breast; 105% in the assay on HCT-116 colon. Moreover, the growth in the assay on HCC-2998 colon is 99.9%; with KM12 colon, 102%.

In the case of `CCCNC(=O)Oc1ccc(/C(=C(\C)c2ccccc2)c2ccc(OCCN3CCCCC3)cc2)cc1`, the growth is 38.7% in the assay on T-47D breast; 69.8% in the assay with BT-549 breast; 78.8% in the assay with MDA-MB-435 melanoma; 80.8% in the assay on SW-620 colon; 27.9% in the assay with MCF7 breast; 46.5% with HCT-116 colon. Also, the growth with HCC-2998 colon is 86.9%; in the assay on KM12 colon, 58.9%.

In the case of `O=C(N/N=C/c1cccc(O)c1)c1ccccc1Nc1cccc(C(F)(F)F)c1`, the growth in the assay on T-47D breast was 52%; with BT-549 breast, 67.3%; in the assay with MDA-MB-435 melanoma it was 88.8%; in the assay with SW-620 colon, 95.1%; in the assay with MCF7 breast it was 73.4%; in the assay on HCT-116 colon it was 83.4%. For the same compound, the growth in the assay with HCC-2998 colon is 82.7%; in the assay on KM12 colon, 81.5%.

On to `CC(=O)N1c2ccccc2NC2=C(C(=O)N(Cc3ccccc3)C2(C)C)C1c1ccco1` (configuration not stated), for which the growth is 35.1% with T-47D breast; 47.6% with BT-549 breast; -56.2% (active) with MDA-MB-435 melanoma; 21.7% in the assay on SW-620 colon; 15.3% in the assay with MCF7 breast; 7.52% (active) with HCT-116 colon. In addition, the growth with HCC-2998 colon is 3.73% (active); in the assay on KM12 colon, 14.8%.

Regarding `O=C1OC(=O)C2C1CC=CC2c1ccccc1` (configuration not stated), the growth is 91.5% in the assay with T-47D breast; 93.1% in the assay with BT-549 breast; 102% in the assay on MDA-MB-435 melanoma; 86.7% with SW-620 colon; 89% in the assay on MCF7 breast; 97.3% with HCT-116 colon. In addition, the growth was 79.9% with HCC-2998 colon and 84.8% in the assay on KM12 colon.

Turning to `O=C(O)CCCCCCCCCCCCCCC(=O)O`, the growth in the assay with T-47D breast was 110%; with BT-549 breast, 105%; with MDA-MB-435 melanoma it was 109%; in the assay on SW-620 colon, 109%; in the assay with MCF7 breast, 97%; in the assay with HCT-116 colon, 107%. In addition, the values for the growth with HCC-2998 colon and in the assay on KM12 colon were 101% and 102%, respectively.

Turning to `CCN(CC)CCCCCCNc1cc(OC)cc2cccnc12`, the growth in the assay on T-47D breast is 92.5%; in the assay on BT-549 breast it was 83.9%; with MDA-MB-435 melanoma, 17.8%; in the assay with SW-620 colon it was -64.5% (active); in the assay with MCF7 breast, 20%; in the assay on HCT-116 colon it was -54.4% (active). Besides, the growth in the assay with HCC-2998 colon was 84.1%; in the assay on KM12 colon, 76%.

`O=C(Nc1nc(-c2ccc(Br)cc2)cs1)c1cc(-c2ccc(Br)cc2)nc2ccc(Cl)cc12`: the growth was 56.9% in the assay on T-47D breast; 100% in the assay with BT-549 breast; 104% in the assay on MDA-MB-435 melanoma; 85.7% with SW-620 colon; 68.5% in the assay on MCF7 breast; 61.3% in the assay with HCT-116 colon. For the same compound, the growth in the assay with HCC-2998 colon is 92.8%; with KM12 colon, 83.3%.

With `COc1ccncc1C#Cc1cncc(C(=O)Nc2ccc(CN3CCN(C)CC3)c(C(F)(F)F)c2)c1`, the growth in the assay on T-47D breast is 55.9%; in the assay on BT-549 breast, 50.9%; in the assay with MDA-MB-435 melanoma, 15.4%; in the assay with SW-620 colon, 4.42% (active); with MCF7 breast, 6.1% (active); with HCT-116 colon, 8.44% (active). The growth is 40.9% in the assay with HCC-2998 colon and 6.75% (active) in the assay with KM12 colon.

Turning to `COc1cc(Nc2cc(O)c3c(=O)cc(-c4ccccc4)oc3c2)cc(OC)c1`, the growth in the assay on T-47D breast was 55.2%; in the assay on BT-549 breast, 80.2%; with MDA-MB-435 melanoma, 4.04% (active); in the assay with SW-620 colon it was 24.9%; in the assay on MCF7 breast it was 23.5%; in the assay with HCT-116 colon, 13%. Further, the growth in the assay on HCC-2998 colon is 32.4%; in the assay on KM12 colon, 21%.

As for `COc1cccc(NC(=O)c2cccc(-c3cc(=O)c4c(OC)c(OC)c(OC)cc4o3)c2)c1`, the growth in the assay on T-47D breast is 44.4%; in the assay with BT-549 breast, 54.2%; with MDA-MB-435 melanoma it was 81.2%; with SW-620 colon, 89.6%; in the assay with MCF7 breast, 87.7%; in the assay on HCT-116 colon, 60.7%. Besides, the growth was 87.8% with HCC-2998 colon and 53.7% with KM12 colon.
